# Shown are actives, neighbours in structure and some others; about 6% of the full set was active somewhere.
# D3 ag: qHTS of D3 Dopamine Receptor Agonist: qHTS; AID 652048, 2013; D3R DiscoveRx beta-arrestin cells, luminescence, 90 min; actives 0.58% (n = 410,000); D(3) dopamine receptor (Homo sapiens), P35462; max activation, %; in the data active = max activation above about 30%
# Target sequence (P35462 whole entry, looked up): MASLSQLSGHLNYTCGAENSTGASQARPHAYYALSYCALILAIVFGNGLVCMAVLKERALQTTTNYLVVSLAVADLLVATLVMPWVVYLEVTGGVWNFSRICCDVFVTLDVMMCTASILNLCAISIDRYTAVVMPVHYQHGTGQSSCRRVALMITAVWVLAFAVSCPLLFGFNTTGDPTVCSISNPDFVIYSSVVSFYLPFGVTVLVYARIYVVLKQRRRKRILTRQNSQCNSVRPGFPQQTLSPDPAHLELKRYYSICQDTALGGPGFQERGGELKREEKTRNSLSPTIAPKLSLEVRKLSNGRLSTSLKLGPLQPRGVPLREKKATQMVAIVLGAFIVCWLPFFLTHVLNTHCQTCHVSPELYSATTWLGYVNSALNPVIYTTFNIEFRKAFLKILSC
#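 Agonist mode: compounds and dopamine controls were applied to plated cells for 90 min at 37 degrees C after an overnight attachment at 1500 cells/well. Luminescent read-out followed 30 - 60 minutes at room temperature with DiscoveRx detection reagent.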
# D1 antagonist: Antagonist of Human D 1 Dopamine Receptor: qHTS; D(1A) dopamine receptor (Homo sapiens), P21728; HEK293 TREx D1 cells, calcium flux, dopamine EC80; active compounds read low; activity change, negative = inhibition, % at 10 µM; actives 3.2% (n = 360,000); in the data active = activity change below about -30%
#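 Kinetic fluorescence of a calcium dye serves as the read-out. D1-expressing Hek293 Trex cells, induced overnight at 30 C, are exposed to compound for 180 s before an EC80 dopamine addition, then read 180 s further.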
# D3 antag: qHTS of D3 Dopamine Receptor Antagonist: qHTS. max response, negative = inhibition, %. actives 2.5% (n = 360,000). D3R cells, DiscoveRx beta-arrestin luminescence, antagonist mode; active compounds read low. AID 652054, 2013; in the data active = max response below about -50%; inconclusive = no clear call, values can overlap the other calls
#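 Cells plated overnight at 1500 cells/well, then exposed to library compounds with dopamine controls for 90 minutes at 37 degrees C. DiscoveRx reagent added for 30–60 minutes at room temperature; luminescence read, quantitative HTS format.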
# D1 ag: Allosteric Agonists of the Human D1 Dopamine Receptor: qHTS. activation, % at 2 µM. AID 504660, 2011. HEK293 T-REx D1 cells, calcium flux, agonist mode. D(1A) dopamine receptor (Homo sapiens), P21728. actives 1% (n = 360,000); in the data active = activation above about 30%
#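 Tetracycline-induced HEK293 TREx D1 cells, force-coupled to calcium signalling, were dye-loaded with a no-wash calcium kit. Compound was pin-added after a 10 s baseline. Fluorescence was read kinetically at 1 cycle/s for 180 s, with calcium rises flagged as agonism.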
# D1 potentiator: Potentiators of Human D1 Dopamine Receptor: qHTS; D(1A) dopamine receptor (Homo sapiens), P21728; HEK293 TREx D1 cells, calcium flux, dopamine EC20 potentiation; potentiation, % at 10 µM; actives 0.036% (n = 360,000); AID 504651, 2011; in the data active = potentiation above about 30%
# Numbers stand for hits; n = inactive; u = inconclusive; x = no result shown; ! = repeats disagree.
SMILES,D3 ag,D1 antagonist,D3 antag,D1 ag,D1 potentiator
CN(c1nccc(=O)[nH]1)C1CCN(c2nc3ccccc3n2Cc2ccc(F)cc2)CC1,n,x,x,x,x
Cn1c(=O)c2c(ncn2CC(=O)Nc2nc(-c3ccccc3Cl)cs2)n(C)c1=O,32.3,n,n,n,n
Cc1c(-c2ccccc2)n(-c2ccccc2O)c2nc3c(c(=O)n(C)c(=O)n3C)n12,n,n,x,n,n
CCc1ccc2nc(N=C(N)N)nc(C)c2c1,n,n,n,n,n
Cn1nnnc1Sc1ncnc2scc(-c3ccc(F)cc3)c12,n,n,-56.6,n,n
O=c1[nH]c2ccccc2cc1CN(CC1CCCO1)S(=O)(=O)c1ccccc1 (centres undefined),n,-35,n,n,n
Cc1cc(C)c(S(=O)(=O)Nc2cc(SCC(=O)O)c(O)c3ccccc23)cc1C,n,n,-54,n,n
O=C(CCC(=O)c1ccccc1)Nc1ccccc1,n,x,n,x,x
CCCCc1cc(=O)oc2cc(OCC(=O)NC3CCN(Cc4ccccc4)CC3)ccc12,n,n,-54,n,n
Cc1nc([N+](=O)[O-])cn1-c1ccc([N+](=O)[O-])cc1,n,x,x,x,x
COc1cccc(/C=N/Nc2cc(-n3nc(C)cc3-c3ccccc3)ncn2)c1O,38.3,n,n,n,n
CCn1c(SCC(=O)Nc2ccc(C(C)=O)cc2)nc2nc3c(cc2c1=O)CCCC3,30,n,n,n,n
CCC(CC)C(=O)N(C)c1c(C)nc2c(OCCC3CCCCC3)cccn12,n,x,-50,x,x
CC(=O)c1ccc(NC(=O)/C=C/c2ccc(C)o2)cc1,n,n,x,n,n
Cc1ccc(-c2nc3ccccc3o2)cc1NC(=O)c1cccc2c(Cl)cccc12,n,n,x,n,n
CCc1ccc(NC(=O)C(C)OC(=O)CCN2C(=O)C3CC=CCC3C2=O)cc1 (centres undefined),n,x,n,x,x
Cc1ccc(N(C)S(=O)(=O)c2cccc(C(=O)NCC(c3ccco3)N3CCCC3)c2)cc1 (centres undefined),n,n,-69,n,n
CCn1c(=O)n(-c2ccc3c(c2)OCO3)c2nc(-c3cc(OC)ccc3OC)nc(C(N)=O)c21,n,n,x,n,n
Cc1ccccc1C(=O)Nc1nnc2n1CCS2,n,n,x,n,n
COc1ccc(Cc2nc(-c3ccc(-n4cccc4)cc3)no2)cc1,n,n,n,n,n
C/C(=N\N=C(N)N)c1cc(Cl)ccc1Cl,n,-45,n,n,n
CCOC(=O)C1CCN(C(=O)CN(Cc2ccc(Cl)cc2)S(C)(=O)=O)CC1,n,n,-56,n,n
CCCNC(=O)NC(=O)CN1C(=O)NC(C)(c2ccc3ccccc3c2)C1=O (centres undefined),35,n,n,n,n
CC(C)(C)NC(=O)c1ccc2c(c1)N(CC(=O)NC1CCCC1)C(=O)C(C)(C)O2,n,n,n,n,n
O=C(CN1CCN(c2nc(-c3ccccc3)cs2)CC1)Nc1ccc2c(c1)OCO2,n,-32,n,n,n
SMILES,D3 ag,D1 antagonist,D3 antag,D1 ag,D1 potentiator
Cc1ccc(Cc2cc(-c3ccc(C)cc3)n[nH]c2=O)cc1,n,n,n,n,n
CCC(=O)N1CCN=C1SCc1ccccc1,n,n,n,n,x
CCc1nn(CC(=O)NCCCc2ccccc2)c(=O)c2cc3c(OC)cccc3n12,n,n,n,n,n
COC(=O)NNC(=S)Nc1cc(OC)ccc1OC,n,n,-141,n,n
CCOC(=O)c1c(C)[nH]c(C(=O)NCc2ccco2)c1C,x,-71,x,n,n
O=C(NC(=S)Nc1cccc(O)c1)c1cncc(Br)c1,n,x,n,x,x
O=C(O)c1cccnc1C(=O)N1CCc2c([nH]c3ccccc23)C1C(F)(F)F (centres undefined),n,n,n,n,n
Cc1ccc(C)c(C(=O)C(C)OC(=O)c2cccn2C)c1 (centres undefined),n,n,-50.5,n,n
CC(C)(C)c1ccc(/C=N/NC(=O)C2CCCC2)cc1,n,-47,u,n,n
O=C(Nc1ccccc1)NC(Cc1ccc(O)cc1)C(=O)O (centres undefined),n,n,-65.3,n,n
OC(c1ccccc1)c1nc2ccccc2n1Cc1c(F)cccc1Cl (centres undefined),n,n,x,n,n
CN1CCN(S(=O)(=O)c2cc([N+](=O)[O-])ccc2N/N=C/c2ccc(Cl)cc2)CC1,n,n,n,n,n
O=c1[nH]c(-[n+]2ccccc2)c(/C=N/NC([S-])=Nc2ccccc2)s1,n,n,n,174,n
CCN(c1ccccc1)S(=O)(=O)c1ccc(OC)c(NC(=O)Cc2ccccc2OC)c1,n,n,n,n,n
COc1cccc(CNC(=O)c2ccc(-c3nc(COc4ccccc4)c(C)o3)cc2)c1,n,n,x,n,n
COc1ccc(N2CCN(CCCNC(=O)Cn3c(-c4cccs4)cc4ccccc43)CC2)cc1,32,n,x,n,n
Nc1c2c(nc3ccccc13)CCC2,n,-42.8,n,n,n
COC(=O)[C@H]1[C@H]2C[C@@H]3c4[nH]c5cc(OC)ccc5c4CCN3C[C@H]2C[C@@H](OC(=O)c2ccc(N)cc2)[C@@H]1OC,n,-66,n,n,n
COc1ccc(NC(=O)Cn2c(=O)oc3cc(S(=O)(=O)N4CCC(C)CC4)ccc32)c(OC)c1,n,n,x,n,n
Cc1cc(C)cc(-n2ccnc2SCC(=O)Nc2ccc(C)cc2C)c1,n,n,x,n,n
CC(C)(C)NC(=O)C1CCC(CNS(=O)(=O)c2cccc3nsnc23)CC1 (centres undefined),n,n,n,n,n
O=C(CN(c1cccc(Br)c1)S(=O)(=O)c1ccccc1)N1CCc2ccccc2C1,n,n,x,n,n
Cc1ccccc1NC(=O)C(=O)NCCCN1CCOCC1,n,n,n,n,n
CC(c1ccco1)N(C(=O)C12CC3CC(CC(C)(C3)C1)C2)c1ccccn1 (centres undefined),n,n,-58,n,n
Cc1ccc(CNC(=O)CN(c2cc(C)cc(C)c2)S(=O)(=O)c2c(C)noc2C)cc1,n,n,x,n,n
Cc1ccn2c(Nc3ccccc3)c(-c3ccccn3)nc2c1,n,n,-73.8,n,n
Cc1ccc(OCC(=O)Nc2ccc3c(c2)nc(CCN2CCC(C)CC2)n3C)cc1,n,n,-54,n,n
COc1ccc(C2C(=O)N(C3CCC(C)CC3)CC(=O)N2CCc2ccccc2)cc1OC (centres undefined),n,n,x,n,n
CC1=NN(c2nc(-c3ccc(C)cc3)cs2)C(=O)C1N=Nc1ccccc1O (centres undefined),n,n,-64.5,n,n

# Screening data (PubChem)
